# Assays:
# [1] = tested on: Epidermal growth factor receptor (Homo sapiens), P00533 [T790M]; conditions: at 1 µM
# [2] = tested on: Epidermal growth factor receptor (Homo sapiens), P00533 [L858R,T790M]; conditions: at 0.1 µM
# [3] = tested on: Epidermal growth factor receptor (Homo sapiens), P00533 [L858R,T790M]; conditions: at 1 µM
# [4] = biological target: Ephrin type-A receptor 2 (Homo sapiens) (UniProt P29317); conditions: at 0.1 µM
# [5] = biological target: Ephrin type-A receptor 2 (Homo sapiens) (UniProt P29317); conditions: at 1 µM
# [6] = biological target: T1, Ephrin type-A receptor 3 (Homo sapiens) (UniProt P29320); conditions: at 0.1 µM
# T1 sequence (whole entry): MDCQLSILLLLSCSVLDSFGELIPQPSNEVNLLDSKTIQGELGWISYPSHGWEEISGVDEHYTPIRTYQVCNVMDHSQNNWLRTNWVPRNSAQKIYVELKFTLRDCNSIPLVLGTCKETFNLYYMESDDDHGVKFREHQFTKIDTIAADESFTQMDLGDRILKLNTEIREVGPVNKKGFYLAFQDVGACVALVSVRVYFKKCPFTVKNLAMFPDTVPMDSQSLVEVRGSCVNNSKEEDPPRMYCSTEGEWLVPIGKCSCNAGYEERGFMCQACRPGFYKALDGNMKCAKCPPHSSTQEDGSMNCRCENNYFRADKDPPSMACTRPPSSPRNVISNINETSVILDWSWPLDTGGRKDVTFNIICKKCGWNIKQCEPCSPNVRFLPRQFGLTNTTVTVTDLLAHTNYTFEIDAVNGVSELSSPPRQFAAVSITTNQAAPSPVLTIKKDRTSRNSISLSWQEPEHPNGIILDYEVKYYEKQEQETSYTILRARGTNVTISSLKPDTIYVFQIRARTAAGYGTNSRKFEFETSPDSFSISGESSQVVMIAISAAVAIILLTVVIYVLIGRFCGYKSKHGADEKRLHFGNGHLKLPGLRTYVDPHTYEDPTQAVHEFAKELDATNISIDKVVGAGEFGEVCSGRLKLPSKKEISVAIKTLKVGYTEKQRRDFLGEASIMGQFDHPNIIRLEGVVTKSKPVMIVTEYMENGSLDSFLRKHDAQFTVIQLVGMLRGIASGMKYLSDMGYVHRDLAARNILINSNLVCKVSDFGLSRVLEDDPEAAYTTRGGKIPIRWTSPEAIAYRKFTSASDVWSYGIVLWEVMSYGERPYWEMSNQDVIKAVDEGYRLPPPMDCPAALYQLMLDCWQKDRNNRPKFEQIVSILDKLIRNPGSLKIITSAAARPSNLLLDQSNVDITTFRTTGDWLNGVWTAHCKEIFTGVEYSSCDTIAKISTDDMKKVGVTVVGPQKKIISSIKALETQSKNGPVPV
# [7] = biological target: T1, Ephrin type-A receptor 3 (Homo sapiens); conditions: at 1 µM
# [8] = biological target: Ephrin type-A receptor 4 (Homo sapiens) (UniProt P54764); conditions: at 0.1 µM
# [9] = biological target: Ephrin type-A receptor 4 (Homo sapiens) (UniProt P54764); conditions: at 1 µM
# [10] = biological target: T2, Ephrin type-B receptor 2 (Homo sapiens) (UniProt P29323); conditions: at 0.1 µM
# T2 sequence (whole entry): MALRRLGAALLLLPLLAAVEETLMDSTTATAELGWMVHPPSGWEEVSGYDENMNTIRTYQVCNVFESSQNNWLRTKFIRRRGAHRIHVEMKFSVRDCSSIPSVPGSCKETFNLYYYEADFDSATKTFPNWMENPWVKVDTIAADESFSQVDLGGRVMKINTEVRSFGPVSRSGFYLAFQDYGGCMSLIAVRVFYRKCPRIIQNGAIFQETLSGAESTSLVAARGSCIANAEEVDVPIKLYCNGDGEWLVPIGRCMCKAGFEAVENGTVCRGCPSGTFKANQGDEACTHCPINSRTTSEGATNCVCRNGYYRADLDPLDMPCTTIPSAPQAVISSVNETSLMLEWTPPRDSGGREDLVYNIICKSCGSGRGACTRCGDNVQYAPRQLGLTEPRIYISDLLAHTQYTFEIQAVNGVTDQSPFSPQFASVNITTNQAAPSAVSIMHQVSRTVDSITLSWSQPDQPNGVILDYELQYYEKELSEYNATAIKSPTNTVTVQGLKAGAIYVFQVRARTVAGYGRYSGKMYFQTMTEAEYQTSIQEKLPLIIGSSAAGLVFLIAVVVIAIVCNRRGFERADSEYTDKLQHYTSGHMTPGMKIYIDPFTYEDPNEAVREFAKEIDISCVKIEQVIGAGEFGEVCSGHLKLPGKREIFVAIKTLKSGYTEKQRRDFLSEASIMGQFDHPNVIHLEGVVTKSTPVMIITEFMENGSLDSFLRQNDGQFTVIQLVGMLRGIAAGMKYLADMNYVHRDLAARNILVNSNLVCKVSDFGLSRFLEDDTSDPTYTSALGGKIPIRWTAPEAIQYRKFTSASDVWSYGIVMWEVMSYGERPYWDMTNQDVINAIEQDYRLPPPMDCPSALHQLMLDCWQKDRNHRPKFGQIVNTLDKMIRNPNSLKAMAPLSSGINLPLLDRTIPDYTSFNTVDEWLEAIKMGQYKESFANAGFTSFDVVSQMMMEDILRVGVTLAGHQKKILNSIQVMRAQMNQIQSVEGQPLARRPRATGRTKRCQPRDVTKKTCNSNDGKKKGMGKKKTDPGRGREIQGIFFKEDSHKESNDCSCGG
# [11] = biological target: T2, Ephrin type-B receptor 2 (Homo sapiens); conditions: at 1 µM
# [12] = biological target: T3, Ephrin type-B receptor 3 (Homo sapiens) (UniProt P54753); conditions: at 0.1 µM
# T3 sequence (whole entry): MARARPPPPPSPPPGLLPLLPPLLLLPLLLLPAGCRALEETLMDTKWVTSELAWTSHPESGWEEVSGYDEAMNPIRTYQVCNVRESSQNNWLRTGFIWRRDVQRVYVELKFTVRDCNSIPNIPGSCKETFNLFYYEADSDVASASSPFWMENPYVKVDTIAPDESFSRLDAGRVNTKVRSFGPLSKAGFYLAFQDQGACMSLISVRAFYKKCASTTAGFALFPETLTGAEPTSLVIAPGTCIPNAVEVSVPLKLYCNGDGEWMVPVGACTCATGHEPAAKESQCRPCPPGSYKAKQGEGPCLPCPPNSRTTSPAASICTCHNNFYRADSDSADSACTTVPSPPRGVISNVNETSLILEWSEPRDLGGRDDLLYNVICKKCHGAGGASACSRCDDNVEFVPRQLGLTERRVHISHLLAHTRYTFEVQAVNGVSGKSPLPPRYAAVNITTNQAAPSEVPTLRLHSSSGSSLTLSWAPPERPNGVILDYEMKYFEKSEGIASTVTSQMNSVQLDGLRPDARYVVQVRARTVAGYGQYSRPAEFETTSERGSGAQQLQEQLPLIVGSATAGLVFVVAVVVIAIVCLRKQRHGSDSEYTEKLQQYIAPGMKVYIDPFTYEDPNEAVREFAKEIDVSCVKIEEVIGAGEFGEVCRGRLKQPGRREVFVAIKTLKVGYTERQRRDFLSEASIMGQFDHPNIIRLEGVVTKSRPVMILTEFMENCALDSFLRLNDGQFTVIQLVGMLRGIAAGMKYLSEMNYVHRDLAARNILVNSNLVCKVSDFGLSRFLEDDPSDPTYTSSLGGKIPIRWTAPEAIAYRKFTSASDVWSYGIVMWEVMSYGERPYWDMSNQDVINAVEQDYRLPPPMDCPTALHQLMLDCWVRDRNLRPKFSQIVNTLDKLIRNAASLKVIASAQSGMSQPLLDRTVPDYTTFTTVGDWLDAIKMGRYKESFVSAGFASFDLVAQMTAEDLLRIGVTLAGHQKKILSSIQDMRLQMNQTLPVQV
# [13] = biological target: T3, Ephrin type-B receptor 3 (Homo sapiens); conditions: at 1 µM
# [14] = biological target: T4, Ephrin type-B receptor 4 (Homo sapiens) (UniProt P54760); conditions: at 0.1 µM
# T4 sequence (whole entry): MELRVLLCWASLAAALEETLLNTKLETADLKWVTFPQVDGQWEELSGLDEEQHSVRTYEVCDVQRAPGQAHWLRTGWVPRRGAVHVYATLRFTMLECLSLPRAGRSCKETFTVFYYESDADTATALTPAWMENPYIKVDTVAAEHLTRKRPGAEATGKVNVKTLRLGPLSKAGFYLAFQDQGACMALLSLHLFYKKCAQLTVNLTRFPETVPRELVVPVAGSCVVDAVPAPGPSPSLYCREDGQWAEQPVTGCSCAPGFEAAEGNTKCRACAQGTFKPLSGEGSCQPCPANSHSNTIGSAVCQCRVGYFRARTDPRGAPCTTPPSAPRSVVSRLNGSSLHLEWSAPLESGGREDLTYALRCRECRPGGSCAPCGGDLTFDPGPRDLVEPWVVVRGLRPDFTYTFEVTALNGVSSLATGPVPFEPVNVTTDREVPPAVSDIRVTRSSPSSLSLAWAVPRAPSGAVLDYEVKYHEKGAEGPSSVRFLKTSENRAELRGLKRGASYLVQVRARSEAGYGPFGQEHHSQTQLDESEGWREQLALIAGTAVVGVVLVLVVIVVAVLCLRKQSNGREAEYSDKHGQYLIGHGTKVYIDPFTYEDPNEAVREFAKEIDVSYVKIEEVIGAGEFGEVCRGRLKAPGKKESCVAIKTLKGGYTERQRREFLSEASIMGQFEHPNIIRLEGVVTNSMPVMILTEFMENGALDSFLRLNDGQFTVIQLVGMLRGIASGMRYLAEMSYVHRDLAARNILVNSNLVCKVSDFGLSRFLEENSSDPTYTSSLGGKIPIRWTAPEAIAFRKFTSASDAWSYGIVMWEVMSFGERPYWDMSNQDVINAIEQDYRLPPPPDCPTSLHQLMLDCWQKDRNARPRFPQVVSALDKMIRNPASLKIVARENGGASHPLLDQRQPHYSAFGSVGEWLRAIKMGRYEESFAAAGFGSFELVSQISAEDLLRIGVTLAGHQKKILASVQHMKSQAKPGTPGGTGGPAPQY
# [15] = biological target: T4, Ephrin type-B receptor 4 (Homo sapiens); conditions: at 1 µM
# [16] = biological target: Receptor tyrosine-protein kinase erbB-2 (Homo sapiens) (UniProt P04626); conditions: at 0.1 µM
# [17] = biological target: Receptor tyrosine-protein kinase erbB-2 (Homo sapiens) (UniProt P04626); conditions: at 1 µM
# [18] = biological target: Receptor tyrosine-protein kinase erbB-4 (Homo sapiens) (UniProt Q15303); conditions: at 0.1 µM
# [19] = biological target: Receptor tyrosine-protein kinase erbB-4 (Homo sapiens) (UniProt Q15303); conditions: at 1 µM
# [20] = biological target: Tyrosine-protein kinase Fer (Homo sapiens) (UniProt P16591); conditions: at 0.1 µM;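 note: reported figures are averaged percent inhibition of FER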
# Tyrosine-protein kinase Fer (Homo sapiens), sequence (P16591 whole entry, looked up): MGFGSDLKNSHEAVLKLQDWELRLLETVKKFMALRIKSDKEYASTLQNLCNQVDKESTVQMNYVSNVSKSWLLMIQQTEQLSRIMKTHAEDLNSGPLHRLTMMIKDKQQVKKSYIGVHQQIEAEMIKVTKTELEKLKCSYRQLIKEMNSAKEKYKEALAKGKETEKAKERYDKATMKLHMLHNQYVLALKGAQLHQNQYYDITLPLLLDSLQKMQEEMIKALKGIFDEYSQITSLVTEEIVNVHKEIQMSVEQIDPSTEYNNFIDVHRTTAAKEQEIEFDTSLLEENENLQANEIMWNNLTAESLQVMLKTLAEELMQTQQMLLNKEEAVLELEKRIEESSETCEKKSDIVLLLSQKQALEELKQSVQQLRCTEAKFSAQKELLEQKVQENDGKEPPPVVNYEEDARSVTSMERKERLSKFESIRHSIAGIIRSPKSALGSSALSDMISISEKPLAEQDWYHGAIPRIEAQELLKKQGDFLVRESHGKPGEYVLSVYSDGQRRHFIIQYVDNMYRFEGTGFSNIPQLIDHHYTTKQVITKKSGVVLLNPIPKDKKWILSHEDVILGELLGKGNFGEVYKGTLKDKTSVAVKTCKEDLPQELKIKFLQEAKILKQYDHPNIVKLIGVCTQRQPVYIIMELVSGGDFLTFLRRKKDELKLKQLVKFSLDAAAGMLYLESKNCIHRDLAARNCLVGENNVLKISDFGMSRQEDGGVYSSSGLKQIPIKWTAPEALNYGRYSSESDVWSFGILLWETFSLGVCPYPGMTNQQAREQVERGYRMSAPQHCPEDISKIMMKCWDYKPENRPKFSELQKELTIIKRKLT
# Epidermal growth factor receptor (Homo sapiens), P00533 [L858R,T790M], sequence (P00533 whole entry T790M/L858R, looked up): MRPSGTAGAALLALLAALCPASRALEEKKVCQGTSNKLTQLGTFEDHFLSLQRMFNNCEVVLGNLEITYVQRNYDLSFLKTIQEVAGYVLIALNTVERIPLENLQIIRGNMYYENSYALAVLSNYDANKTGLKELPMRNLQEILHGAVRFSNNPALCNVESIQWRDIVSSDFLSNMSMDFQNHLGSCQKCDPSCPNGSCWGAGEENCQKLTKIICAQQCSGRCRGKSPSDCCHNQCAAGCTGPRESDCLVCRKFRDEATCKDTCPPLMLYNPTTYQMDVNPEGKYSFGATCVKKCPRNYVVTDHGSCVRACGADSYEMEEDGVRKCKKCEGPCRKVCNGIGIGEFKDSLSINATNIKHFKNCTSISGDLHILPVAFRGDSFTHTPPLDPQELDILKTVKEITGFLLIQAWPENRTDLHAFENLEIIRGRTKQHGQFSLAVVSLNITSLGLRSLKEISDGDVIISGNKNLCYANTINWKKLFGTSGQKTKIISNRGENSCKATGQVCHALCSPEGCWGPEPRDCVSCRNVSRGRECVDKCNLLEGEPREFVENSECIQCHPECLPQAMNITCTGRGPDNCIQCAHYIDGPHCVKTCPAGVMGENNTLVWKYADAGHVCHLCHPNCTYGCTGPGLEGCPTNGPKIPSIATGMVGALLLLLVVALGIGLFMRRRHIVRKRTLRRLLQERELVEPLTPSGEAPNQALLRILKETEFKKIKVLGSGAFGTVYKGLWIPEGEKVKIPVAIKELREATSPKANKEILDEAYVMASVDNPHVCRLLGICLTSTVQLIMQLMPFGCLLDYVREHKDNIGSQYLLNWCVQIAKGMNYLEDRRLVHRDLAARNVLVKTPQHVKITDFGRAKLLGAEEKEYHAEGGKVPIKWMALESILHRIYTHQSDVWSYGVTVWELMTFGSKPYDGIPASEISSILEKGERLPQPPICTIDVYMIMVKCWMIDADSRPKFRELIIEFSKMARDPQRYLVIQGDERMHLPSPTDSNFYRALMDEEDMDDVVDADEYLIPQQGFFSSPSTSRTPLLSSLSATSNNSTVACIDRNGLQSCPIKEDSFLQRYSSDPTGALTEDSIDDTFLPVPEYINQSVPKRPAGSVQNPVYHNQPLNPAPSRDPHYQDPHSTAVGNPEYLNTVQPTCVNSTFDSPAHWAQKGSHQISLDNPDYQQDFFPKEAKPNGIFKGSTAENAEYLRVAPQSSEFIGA
# Epidermal growth factor receptor (Homo sapiens), P00533 [T790M], sequence (P00533 whole entry T790M): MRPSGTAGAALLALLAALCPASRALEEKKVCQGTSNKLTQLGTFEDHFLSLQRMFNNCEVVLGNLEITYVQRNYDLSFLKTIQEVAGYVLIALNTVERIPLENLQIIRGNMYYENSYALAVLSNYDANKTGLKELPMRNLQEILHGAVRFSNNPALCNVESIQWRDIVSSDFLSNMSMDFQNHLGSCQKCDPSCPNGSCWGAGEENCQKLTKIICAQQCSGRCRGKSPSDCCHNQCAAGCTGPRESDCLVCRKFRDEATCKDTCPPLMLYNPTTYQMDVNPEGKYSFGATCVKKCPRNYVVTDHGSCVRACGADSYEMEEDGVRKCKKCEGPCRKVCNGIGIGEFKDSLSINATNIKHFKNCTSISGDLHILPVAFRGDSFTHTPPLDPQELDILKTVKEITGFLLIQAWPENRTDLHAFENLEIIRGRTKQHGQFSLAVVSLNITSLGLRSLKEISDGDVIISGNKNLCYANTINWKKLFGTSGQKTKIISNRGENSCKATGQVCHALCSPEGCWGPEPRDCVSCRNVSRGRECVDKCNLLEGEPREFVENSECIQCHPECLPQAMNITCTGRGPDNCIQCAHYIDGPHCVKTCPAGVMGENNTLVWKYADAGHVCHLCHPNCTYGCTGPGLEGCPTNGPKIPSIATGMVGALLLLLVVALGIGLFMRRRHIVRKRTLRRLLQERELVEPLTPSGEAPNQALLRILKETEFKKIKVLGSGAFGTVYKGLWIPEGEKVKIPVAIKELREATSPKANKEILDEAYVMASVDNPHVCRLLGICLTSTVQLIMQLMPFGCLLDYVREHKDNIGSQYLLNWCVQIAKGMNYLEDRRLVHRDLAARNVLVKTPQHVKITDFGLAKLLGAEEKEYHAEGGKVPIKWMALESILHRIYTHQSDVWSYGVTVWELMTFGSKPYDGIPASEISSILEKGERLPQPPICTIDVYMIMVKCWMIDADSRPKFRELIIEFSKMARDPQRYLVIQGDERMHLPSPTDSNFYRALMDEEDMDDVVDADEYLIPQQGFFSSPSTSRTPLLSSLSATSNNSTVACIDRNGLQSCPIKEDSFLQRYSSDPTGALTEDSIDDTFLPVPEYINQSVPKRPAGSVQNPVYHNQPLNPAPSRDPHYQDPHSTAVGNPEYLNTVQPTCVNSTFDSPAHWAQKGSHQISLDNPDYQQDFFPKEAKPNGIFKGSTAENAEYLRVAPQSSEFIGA
# Ephrin type-A receptor 4 (Homo sapiens), sequence (P54764 whole entry): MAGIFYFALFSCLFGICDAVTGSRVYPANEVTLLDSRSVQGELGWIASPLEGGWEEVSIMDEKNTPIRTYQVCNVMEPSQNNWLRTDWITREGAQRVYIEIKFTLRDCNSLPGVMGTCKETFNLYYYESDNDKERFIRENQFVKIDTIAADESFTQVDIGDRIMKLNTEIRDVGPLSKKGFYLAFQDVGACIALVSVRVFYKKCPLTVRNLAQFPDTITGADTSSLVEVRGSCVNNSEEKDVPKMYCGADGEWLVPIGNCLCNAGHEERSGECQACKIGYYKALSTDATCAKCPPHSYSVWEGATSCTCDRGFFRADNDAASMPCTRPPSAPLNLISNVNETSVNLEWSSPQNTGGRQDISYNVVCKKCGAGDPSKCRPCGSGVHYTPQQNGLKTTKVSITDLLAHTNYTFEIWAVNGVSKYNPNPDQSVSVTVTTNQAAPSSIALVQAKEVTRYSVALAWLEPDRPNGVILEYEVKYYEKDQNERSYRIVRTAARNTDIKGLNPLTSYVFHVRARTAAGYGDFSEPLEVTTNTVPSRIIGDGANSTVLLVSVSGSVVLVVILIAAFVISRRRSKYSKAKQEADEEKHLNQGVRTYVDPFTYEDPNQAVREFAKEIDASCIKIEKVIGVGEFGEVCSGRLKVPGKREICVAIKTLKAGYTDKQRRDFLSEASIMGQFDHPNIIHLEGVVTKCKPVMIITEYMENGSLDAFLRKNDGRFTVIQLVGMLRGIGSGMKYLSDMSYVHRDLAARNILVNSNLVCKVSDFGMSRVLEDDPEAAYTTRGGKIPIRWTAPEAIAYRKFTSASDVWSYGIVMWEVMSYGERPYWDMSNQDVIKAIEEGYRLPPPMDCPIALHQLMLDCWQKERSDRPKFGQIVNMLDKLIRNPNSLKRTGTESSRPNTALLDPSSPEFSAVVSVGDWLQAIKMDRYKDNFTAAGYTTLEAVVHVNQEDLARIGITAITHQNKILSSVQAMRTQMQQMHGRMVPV
SMILES,inhibition [1],inhibition [2],inhibition [3],inhibition [4],inhibition [5],inhibition [6],inhibition [7],inhibition [8],inhibition [9],inhibition [10],inhibition [11],inhibition [12],inhibition [13],inhibition [14],inhibition [15],inhibition [16],inhibition [17],inhibition [18],inhibition [19],inhibition [20]
COc1ccc2cc(-c3c(-c4ccncc4)nc(-c4ccc([S+](C)[O-])cc4C)n3C)ccc2c1 (stereo not given),0.13%,-3%,3.5%,-1.85%,-0.23%,-1.34%,-0.2%,-0.17%,18.6%,1.99%,19.7%,4.06%,14.6%,4.17%,22.5%,1.42%,5.05%,9.39%,37.1%,1.31%
COc1ccc2cc(-c3c(-c4ccncc4)nc(-c4ccc(S(C)(=O)=O)cc4C)n3C)ccc2c1,3.3%,1.66%,2.57%,0.22%,0.86%,4.84%,3.83%,9.07%,17.6%,4.7%,12.5%,7.13%,10.9%,4.32%,14.2%,5.67%,8.01%,15%,44.4%,3.19%
CN(c1ccc(NC(=O)Nc2c(Cl)cccc2Cl)cc1)c1ccnc(Nc2cccc(CS(C)(=O)=O)c2)n1,2.21%,2.48%,3.18%,3.5%,7.74%,7.33%,7.13%,10.6%,33.8%,4.12%,27.3%,2.02%,4.62%,2.86%,8.72%,1.88%,7.2%,11.2%,17.1%,51.9%
COc1cc(Nc2ncc(-c3ccccc3)o2)cc(OC)c1OC,1.16%,-0.28%,-0.54%,-3.3%,-1.26%,-6.76%,-5.8%,-7.25%,1.47%,-1.44%,5.83%,-5.87%,-2.19%,1.05%,3.25%,0.87%,-1.74%,-4.19%,-2.66%,-1.48%
COc1cc(Nc2ncc3c(C)nc(-c4cccc(Oc5ccccc5)c4)n3n2)cc(OC)c1OC,-1.01%,1.23%,-0.96%,1.16%,-0.33%,3.2%,1.56%,5.4%,3.74%,4.87%,8.52%,4.24%,1.21%,2.59%,2.97%,1.99%,-3.48%,7.04%,8.43%,3.91%
CCS(=O)(=O)c1ccc(OC)c(Nc2ncc(-c3cccc(-c4ccccc4F)c3)o2)c1,0.84%,3.32%,5.25%,-1.44%,-0.56%,-1.38%,4.18%,2.37%,2.94%,5.91%,11.9%,2.15%,0.93%,0.78%,8.8%,-0.34%,2.22%,5.89%,15.2%,0.83%
CCN(CC)Cc1ccc(Nc2nccc(-c3cnn4ncccc34)n2)cc1,1.33%,0.05%,4.64%,-3.31%,-5.2%,-1.76%,0.69%,6.79%,15.2%,8.25%,27.2%,-0.97%,0.55%,1.62%,8.4%,3.58%,3.96%,1.52%,5.17%,3.88%
